From the antibiotic and cytotoxicity screens of Wong et al. (2023)
About 500 (1.3%) of roughly 39,000 compounds were called active. This excerpt belongs to a sample that is enriched for actives.

What follows are molecules tested on S. aureus RN4220 (assay: growth inhibition call (relative growth <= 0.2)). Conditions: 50 µM.

Structure (SMILES) | growth inhibition call
COc1ccc(CN(C)C[C@H]2OCCCC[C@@H](C)Oc3ccc(NC(=O)Nc4ccccc4)cc3C(=O)N([C@@H](C)CO)C[C@@H]2C)cc1 | inactive
Cc1noc(C)c1NC(=O)Nc1ccc2c(c1)C(=O)N([C@H](C)CO)C[C@@H](C)[C@H](CN(C)S(=O)(=O)c1cn(C)cn1)O2 | inactive
COc1cc(C2c3cc4c(cc3C(OC3OC5COC(C)OC5C(O)C3O)C3COC(=O)C23)OCO4)cc(OC)c1O (stereo not drawn) | inactive
Cc1ccc(S(=O)(=O)Nc2ccc3c(c2)C(=O)N([C@@H](C)CO)C[C@H](C)[C@@H](CN(C)CC2CCCCC2)OCCCC[C@H](C)O3)cc1 | inactive
C[C@@H]1CN([C@H](C)CO)C(=O)c2cc(NC(=O)Nc3cccc4ccccc34)ccc2O[C@@H]1CN(C)C(=O)NC1CCCCC1 | inactive
C[C@@H]1CN([C@H](C)CO)C(=O)Cc2cc(NC(=O)CCC(F)(F)F)ccc2O[C@H]1CN(C)S(=O)(=O)c1cn(C)cn1 | inactive
CC1=C(/C=C/C(C)=C/C=C/C(C)=C/C=C/C=C(C)/C=C/C=C(C)/C=C/C2=C(C)CCCC2(C)C)C(C)(C)CCC1 | inactive
CCN1CCN(c2cc3c(cc2F)c(=O)c(C(=O)O)cn3C2CC2)CC1 | active
COc1cccc2c1C(=O)c1c(O)c3c(c(O)c1C2=O)C[C@](O)(C(C)=O)C[C@H]3O[C@H]1C[C@@H](N)[C@@H](O)[C@@H](C)O1 | active
CC(C)[Si](C#CCCc1ccccc1)(O[C@H](c1ccccc1)c1cn(Cc2ccccc2)nn1)C(C)C | inactive
Nc1ccc(Oc2ccc3ccccc3c2Cl)c(Cl)c1 | active
CO[C@H](CN(C)S(=O)(=O)c1cn(C)cn1)[C@H](C)CN(C(=O)Nc1ccc(C(F)(F)F)cc1)[C@H](C)CO | active
C[C@H](CO)N1C[C@H](C)[C@H](CN(C)S(=O)(=O)c2cn(C)cn2)Oc2ncc(-c3cc4ccccc4o3)cc2C1=O | inactive
C[C@H]1CN([C@@H](C)CO)C(=O)Cc2cc(NS(=O)(=O)c3cn(C)cn3)ccc2O[C@@H]1CN(C)Cc1ccncc1 | inactive
COc1cccc(NC(=O)N2C[C@H](O)COC[C@H]3O[C@@H](CC(=O)NCc4ccccc4F)CC[C@@H]32)c1 | inactive
C[C@H](CO)N1C[C@H](C)[C@@H](CN(C)C(=O)Nc2ccccc2)OCCCC[C@H](C)Oc2ccc(NC(=O)Nc3cccc4ccccc34)cc2C1=O | inactive
C[C@@H]1CN([C@@H](C)CO)S(=O)(=O)c2ccc(C#Cc3ccc(F)cc3)cc2O[C@H]1CN(C)C(=O)CN(C)C | inactive
COc1cc(C)c(C(=O)O)c(O)c1 | inactive
Cc1noc(C)c1NC(=O)N(C)C[C@@H]1Oc2ccc(NC(=O)C3CC3)cc2CC(=O)N([C@H](C)CO)C[C@H]1C | inactive
O=C(N[C@@H](c1ccc(F)cc1)c1ccc2ccccc2n1)C1CCN(CCOc2ccc(F)cc2)CC1 | active
COc1ccc(S(=O)(=O)N(C)C[C@H]2Oc3c(NS(=O)(=O)c4c(C)noc4C)cccc3C(=O)N([C@@H](C)CO)C[C@@H]2C)cc1 | inactive
C[C@H]1CCCCO[C@H](CN(C)C(=O)CCCN(C)C)[C@@H](C)CN([C@@H](C)CO)C(=O)c2cc(NC(=O)Nc3ccc(C(F)(F)F)cc3)ccc2O1 | inactive

Structure (SMILES) | growth inhibition call
COc1cc(Cl)ccc1Oc1ccc(Cl)cc1Cl | inactive
C[C@H]1CN([C@@H](C)CO)C(=O)c2cc(C#CCN(C)C)cnc2O[C@@H]1CN(C)C(=O)Nc1cccc(F)c1 | inactive
C[C@H]1CN([C@@H](C)CO)C(=O)c2cc(Br)cnc2O[C@H]1CN(C)S(=O)(=O)c1ccccc1F | inactive
C[C@H]1CN([C@@H](C)CO)C(=O)c2cccc(NC(=O)Nc3ccc(C(F)(F)F)cc3)c2O[C@H]1CN(C)C(=O)Nc1ccc2c(c1)OCO2 | active
Cc1noc(C)c1NC(=O)N(C)C[C@@H]1OCCCC[C@@H](C)Oc2ccc(NC(=O)Nc3ccc(F)cc3)cc2C(=O)N([C@@H](C)CO)C[C@H]1C | inactive
O=C(C[C@@H]1CC[C@@H]2[C@H](COC[C@@H](O)CN2C(=O)c2ccncc2)O1)NCc1ccc(-c2ccccc2)cc1 | inactive
O=c1[nH]c(=O)n(C2CC(O)C(CO)O2)cc1F (stereo not drawn) | inactive
C[C@H]1CN([C@@H](C)CO)C(=O)c2cccc(NS(C)(=O)=O)c2O[C@H]1CN(C)C(=O)Nc1ccc(C(F)(F)F)cc1 | inactive
COC(=O)C1=CC(CCCO)=C[C@@H](c2cccs2)N(Cc2cccc(OC(F)(F)F)c2)C=C1C(=O)OC | active
CC(C)NC(=O)Nc1ccc2c(c1)CC(=O)N([C@H](C)CO)C[C@@H](C)[C@@H](CN(C)C(=O)NC1CCCCC1)O2 | inactive
Cc1cc(C(=O)Nc2cccc3c2O[C@H](CN(C)C(=O)Nc2ccc4c(c2)OCO4)[C@H](C)CN([C@H](C)CO)C3=O)n(C)n1 | inactive
C[C@@H]1CN([C@H](C)CO)C(=O)c2cc(NC(=O)C3CCCCC3)ccc2O[C@@H](C)CCCCO[C@@H]1CN(C)Cc1ccc2c(c1)OCO2 | inactive
C[C@@H]1CN([C@H](C)CO)C(=O)c2cc(C#CCN(C)C)cnc2O[C@@H]1CN(C)S(=O)(=O)c1cn(C)cn1 | inactive
C[C@H](CO)N1C[C@H](C)[C@H](CN(C)S(=O)(=O)c2ccc3ccccc3c2)OCc2cnnn2CCCC1=O | inactive
CCN1CCN(C(=O)NC(C(=O)NC2C(=O)N3C2SC(C)(C)C3C(=O)[O-])c2ccccc2)C(=O)C1=O.[Na+] (stereo not drawn) | active
Cc1ccc(CN)cc1Cl | inactive
C[C@@H]1CN([C@@H](C)CO)C(=O)Cc2cc(NC(=O)CCN3CCOCC3)ccc2O[C@@H]1CN(C)S(=O)(=O)c1ccc(Cl)cc1 | inactive
C[C@@H]1CN([C@H](C)CO)C(=O)Cc2cc(NC(=O)CCCCCC(=O)Nc3ccccc3N)ccc2O[C@@H]1CN(C)C(=O)Nc1ccc(C(F)(F)F)cc1 | inactive
O=C(O)C1=C[C@@H](O)[C@H](O)[C@H](O)C1 | inactive
C[C@@H]1CCCCO[C@@H](CN(C)S(=O)(=O)c2cn(C)cn2)[C@@H](C)CN([C@H](C)CO)C(=O)c2cc(NS(=O)(=O)c3cn(C)cn3)ccc2O1 | inactive
CN(C)[C@@H]1C(=O)[C@@H](C(=O)NCNCCCC[C@H](N)C(=O)O)C(=O)[C@@]2(O)C(=O)[C@@H]3C(=O)c4c(O)cccc4[C@@](C)(O)[C@H]3C[C@@H]12 | inactive
